The term AC50 denotes the midpoint of the concentration-response curve, whichever way the signal moves.

Results filed as inconclusive are left out. Activity calls are given as the source filed them. The calls were made as follows, unless noted: active = hit-call score of the fitted dose curve at least 0.9, where 1 is the maximum; inactive = score below 0.9.

The record followed here is PubChem BioAssay (EPA / NIEHS).

The target in experiment [1] is Glucocorticoid receptor (Homo sapiens) (UniProt P04150). Kind of experiment: ATG_GR_TRANS: Attagene TRANS-FACTORIAL HepG2 Assay for human Glucocorticoid Receptor (GR) (AID 2282978; active = hit-call score of the fitted dose curve at least 0.9, where 1 is the maximum;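 also: activators score as hits since higher reporter transcript over DMSO is fitted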). The settings on record: HepG2 Attagene TRANS GR reporter, mRNA transcription. In a few lines: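 Transiently transfected HepG2 cells express chimeric NR-GAL4 proteins acting on GAL4-UAS reporter units. Compounds are applied for 24 h. mRNA induction over DMSO is measured by capillary electrophoresis.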
Sequence of Glucocorticoid receptor (Homo sapiens) (P04150 whole entry, looked up, the tested form may be a part): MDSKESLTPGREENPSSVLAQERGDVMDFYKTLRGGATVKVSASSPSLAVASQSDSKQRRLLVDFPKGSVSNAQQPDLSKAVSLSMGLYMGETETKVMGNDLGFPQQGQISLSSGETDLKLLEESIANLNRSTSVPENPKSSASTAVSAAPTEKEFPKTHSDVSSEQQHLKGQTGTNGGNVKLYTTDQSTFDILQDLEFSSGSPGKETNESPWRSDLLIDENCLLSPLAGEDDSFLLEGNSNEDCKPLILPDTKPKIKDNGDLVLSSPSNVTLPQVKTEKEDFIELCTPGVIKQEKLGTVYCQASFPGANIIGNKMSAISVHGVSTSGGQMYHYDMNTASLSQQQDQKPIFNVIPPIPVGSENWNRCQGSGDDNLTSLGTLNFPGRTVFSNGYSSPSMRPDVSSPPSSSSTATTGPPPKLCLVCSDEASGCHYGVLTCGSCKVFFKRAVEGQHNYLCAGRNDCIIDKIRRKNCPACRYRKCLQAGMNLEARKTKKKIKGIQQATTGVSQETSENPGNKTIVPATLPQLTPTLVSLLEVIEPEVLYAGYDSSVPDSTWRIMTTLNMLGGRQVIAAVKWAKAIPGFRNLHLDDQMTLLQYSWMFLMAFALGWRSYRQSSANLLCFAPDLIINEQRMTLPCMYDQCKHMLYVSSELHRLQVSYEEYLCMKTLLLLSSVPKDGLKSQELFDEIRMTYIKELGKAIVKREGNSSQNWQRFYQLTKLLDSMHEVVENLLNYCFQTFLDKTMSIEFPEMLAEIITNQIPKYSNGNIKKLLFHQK

Experiment [2] addresses Oxysterols receptor LXR-alpha (Homo sapiens) (UniProt Q13133). Put plainly: ATG_LXRa_TRANS: Attagene TRANS-FACTORIAL HepG2 Assay for human Liver X Receptor alpha (LXRa) (AID 2282980; active = hit-call score of the fitted dose curve at least 0.9, where 1 is the maximum). The settings on record: HepG2 Attagene TRANS reporter, LXRa transactivation. In a few lines: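 HepG2 cells transiently transfected with GAL4-UAS reporter units for chimeric NR-Gal4 proteins, exposed to chemicals for 24 h. Reporter mRNA quantified by RT-PCR and capillary electrophoresis; gain of signal fitted relative to DMSO.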

Experiment [3] has as its target Oxysterols receptor LXR-beta (Homo sapiens) (UniProt P55055). Kind of experiment: ATG_LXRb_TRANS: Attagene TRANS-FACTORIAL HepG2 Assay for human Liver X Receptor beta (LXRb) (AID 2282981; active = hit-call score of the fitted dose curve at least 0.9, where 1 is the maximum). The settings on record: HepG2 Attagene TRANS GAL4-LXRb reporter, mRNA. In a few lines: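 HepG2 cells transiently transfected with GAL4-UAS reporter units for chimeric NR-Gal4 proteins, dosed for 24 h. Reporter transcripts measured by RT-PCR and capillary electrophoresis; gain-of-signal fitting relative to DMSO.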

Experiment [4] has as its target Hepatocyte nuclear factor 4-alpha (Homo sapiens) (UniProt P41235). Kind of experiment: ATG_HNF4a_TRANS: Attagene TRANS-FACTORIAL HepG2 Assay for human Hepatocyte Nuclear Factor 4 alpha (HNF4a) (AID 2282982; active = hit-call score of the fitted dose curve at least 0.9, where 1 is the maximum). The settings on record: HepG2 HNF4a transactivation reporter, mRNA readout. In a few lines: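 HepG2 cells transiently transfected with HNF4a-Gal4 chimera and GAL4-UAS reporter units, dosed for 24 h. Reporter mRNA measured by RT-PCR, fluorescent primer extension and capillary electrophoresis; gain-of-signal fitted relative to DMSO.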

Experiment [5] can be described thus: ATG_M_32_TRANS: Attagene TRANS-FACTORIAL HepG2 Assay for M32 Transcription Factor (Internal Marker) (AID 2282984; active = hit-call score of the fitted dose curve at least 0.9, where 1 is the maximum). The settings on record: HepG2 Attagene TRANS M32 internal marker reporter. In a few lines:
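HepG2 cells transiently transfected with GAL4-UAS reporter units, dosed for 24 hours. Reporter mRNA quantified by RT-PCR, 6-FAM labelling, HpaI digestion and capillary electrophoresis; internal-marker signal fitted upward relative to DMSO.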

In experiment [6] the target is Transcriptional activator Myb (Homo sapiens) (UniProt P10242). Put plainly: ATG_Myb_CIS: Attagene CIS-FACTORIAL HepG2 Assay for human Myeloblastosis (Myb) Proto-Oncogene Transcription Factor (AID 2282986). The settings on record: HepG2 Attagene CIS-FACTORIAL Myb reporter transcription; actives raise or lower the signal. In a few lines: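 Using HepG2 liver cells bearing transiently transfected cis-promoter reporter constructs, the assay measures induction or loss of reporter mRNA after 24 hours of dosing. Detection used fluorescently labeled RT-PCR products separated by capillary electrophoresis.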
Sequence of Transcriptional activator Myb (Homo sapiens) (P10242 whole entry, looked up): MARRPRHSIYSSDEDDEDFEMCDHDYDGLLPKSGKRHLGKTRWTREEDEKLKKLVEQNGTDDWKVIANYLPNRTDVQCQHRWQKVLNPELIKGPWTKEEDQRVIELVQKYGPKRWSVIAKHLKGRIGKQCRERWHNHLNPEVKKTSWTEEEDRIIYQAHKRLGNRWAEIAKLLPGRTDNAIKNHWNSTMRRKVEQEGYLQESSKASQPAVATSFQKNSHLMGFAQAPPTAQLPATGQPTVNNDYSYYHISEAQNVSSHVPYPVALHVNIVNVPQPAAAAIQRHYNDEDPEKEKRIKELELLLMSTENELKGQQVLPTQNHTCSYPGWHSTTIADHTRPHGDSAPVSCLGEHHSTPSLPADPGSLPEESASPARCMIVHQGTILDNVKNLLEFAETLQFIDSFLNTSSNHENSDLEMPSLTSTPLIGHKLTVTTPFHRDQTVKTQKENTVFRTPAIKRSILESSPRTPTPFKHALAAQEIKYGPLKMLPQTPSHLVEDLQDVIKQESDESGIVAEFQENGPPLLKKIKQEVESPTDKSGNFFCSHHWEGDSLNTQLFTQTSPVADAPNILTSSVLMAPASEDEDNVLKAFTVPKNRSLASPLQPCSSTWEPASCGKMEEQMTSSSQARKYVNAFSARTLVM

Experiment [7] concerns the target Nuclear respiratory factor 1 (Homo sapiens) (UniProt Q16656). Kind of experiment: ATG_NRF1_CIS: Attagene CIS-FACTORIAL HepG2 Assay for human Nuclear Respiratory Factor 1 (NRF1) Orphan Gene (AID 2282987). The settings on record: HepG2 NRF1 cis-element reporter, Attagene multiplex; actives raise or lower the signal. In a few lines:
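Reporter mRNA induction or loss in HepG2 cells after 24 h dosing; cis-regulated reporter constructs report endogenous transcription-factor activity. Quantified by RT-PCR/capillary electrophoresis fluorescence, DMSO-referenced.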

The nature of experiment [8]: ATG_NFI_CIS: Attagene CIS-FACTORIAL HepG2 Assay for human Nuclear Factor I (NFI) (AID 2282989). The settings on record: HepG2 cis-regulatory reporter, NFI response element transcription; actives raise or lower the signal. In a few lines: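 Cells: human liver HepG2, transiently transfected with promoter-regulated reporter transcription units. Exposure 24 h. Detection: fluorescent RT-PCR products separated by capillary electrophoresis, normalised to DMSO negative control.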

The target in experiment [9] is Myc proto-oncogene protein (Homo sapiens) (UniProt P01106). Put plainly: ATG_Myc_CIS: Attagene CIS-FACTORIAL HepG2 Assay for human Myelocytomatosis (Myc) Proto-Oncogene Transcription Factor (AID 2282990). The settings on record: HepG2, Attagene cis-reporter transcription factor activity; actives raise or lower the signal. In a few lines:
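Read-out: fluorescent reporter mRNA fragments resolved by capillary electrophoresis after RT-PCR. Human HepG2 liver cells carried transfected cis-element reporter units and were dosed for 24 h. Gain or loss of signal fitted relative to DMSO baseline.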

Experiment [10] is described as follows: ATG_NF_kB_CIS: Attagene CIS-FACTORIAL HepG2 Assay for human Nuclear Factor Kappa B (NF-kB) (AID 2282991). The settings on record: HepG2 Attagene cis-factorial NF-kB reporter mRNA; actives raise or lower the signal. In a few lines: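 DMSO served as negative control and baseline for bidirectional curve fitting. Transiently transfected HepG2 cells were dosed for 24 h, then reporter transcripts were measured by RT-PCR with capillary electrophoresis detection.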

Experiment [11] is described as follows: ATG_NRF2_ARE_CIS: Attagene CIS-FACTORIAL HepG2 Assay for human Nuclear Factor Erythroid 2 Related Factor 2 (NFR2) response to Antioxidant Response Elements (ARE) (AID 2282992).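 As to AC50: reporter mRNA level measured by RT-PCR and capillary electrophoresis fluorescence.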 The settings on record: HepG2 Attagene ARE/NRF2 reporter, transcription factor activity; actives raise or lower the signal. In a few lines: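 HepG2 cells transiently transfected with multiplexed cis-regulated reporter transcription units measure endogenous transcription factor activity. Reporter mRNA at 24 h is quantified by RT-PCR, fluorescent labelling and capillary electrophoresis, with bidirectional fitting relative to DMSO.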

The nature of experiment [12]: ATG_Oct_MLP_CIS: Attagene CIS-FACTORIAL HepG2 Assay for human Octamer-Binding Transcription Factor (Oct) (AID 2282993). The settings on record: HepG2 Attagene cis-factorial Oct reporter, mRNA; actives raise or lower the signal. In a few lines:
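HepG2, transient MRTU transfection, cis promoter elements; 24 h dosing; RT-PCR/CE fluorescence read-out of reporter mRNA; fit both directions vs DMSO.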

Experiment [13] concerns the target Cellular tumor antigen p53 (Homo sapiens) (UniProt P04637). Kind of experiment: ATG_p53_CIS: Attagene CIS-FACTORIAL HepG2 Assay for human p53 Transcription Factor (AID 2282994). The settings on record: HepG2 p53 cis-element reporter, Attagene mRNA; actives raise or lower the signal. In a few lines: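 HepG2 cells transiently transfected with multiplexed cis-regulated reporter transcription units read endogenous TF activity. After 24 h compound exposure, reporter mRNA was quantified by RT-PCR, fluorescent labelling, HpaI digestion and capillary electrophoresis; bidirectional fits versus DMSO baseline.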

Experiment [14] is described as follows: BSK_3C_TissueFactor: BioMAP Diversity Plus: 3C Assay for Tissue Factor Biomarker Activity (AID 2282997). The settings on record: BioMAP 3C HUVEC, tissue factor biomarker readout; actives raise or lower the signal. In a few lines:
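HUVEC were treated 24 h, then surface tissue factor measured by ELISA and fitted bidirectionally against DMSO. Parallel SRB total-protein staining assessed overt cytotoxicity at the same time point.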

Experiment [15] in a line: BSK_3C_uPAR: BioMAP Diversity Plus: 3C Assay for Urokinase-type plasminogen activator receptor (uPAR) Biomarker Activity (AID 2282998). The settings on record: BioMAP 3C HUVEC, uPAR biomarker ELISA; actives raise or lower the signal. In a few lines: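 A multiplexed primary-cell system built on human umbilical vein endothelium was used, with chemical present for 24 h before reading. Cell-surface uPAR was detected by ELISA; signal change in either direction counted against DMSO.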
(In an ELISA, binding on a coated surface is turned into a signal by an enzyme label.)

Experiment [16] can be described thus: ATG_GAL4_TRANS: Attagene TRANS-FACTORIAL HepG2 Assay for GAL4 (Internal Marker) (AID 2282976; active = hit-call score of the fitted dose curve at least 0.9, where 1 is the maximum). The settings on record: HepG2 Attagene TRANS GAL4 internal marker reporter. In a few lines:
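Background-control readout: GAL4-UAS reporter transcript in transiently transfected HepG2 cells after 24 h compound exposure. Measured by RT-PCR, 6-FAM primer extension, HpaI digest and capillary electrophoresis; gain-of-signal fit versus DMSO.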

A short description of experiment [17]: ATG_M_06_TRANS: Attagene TRANS-FACTORIAL HepG2 Assay for M06 Transcription Factor (Internal Marker) (AID 2282983; active = hit-call score of the fitted dose curve at least 0.9, where 1 is the maximum;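 also: reporter transcript level by RT-PCR then capillary electrophoresis fluorescence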). The settings on record: HepG2 Attagene TRANS M06 internal marker reporter. In a few lines: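 HepG2 cells transiently transfected with GAL4-UAS multiple reporter units, dosed 24 h. Reporter RNA reverse-transcribed, PCR-amplified, 6-FAM-labeled, HpaI-digested and quantified by capillary electrophoresis; this internal-marker signal fitted upward relative to DMSO.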

Experiment [18] addresses Nuclear receptor subfamily 4 group A member 2 (Homo sapiens) (UniProt P43354). Kind of experiment: ATG_NURR1_TRANS: Attagene TRANS-FACTORIAL HepG2 Assay for human Nuclear Receptor Related Protein 1 (NURR1) (AID 2282985; active = hit-call score of the fitted dose curve at least 0.9, where 1 is the maximum). The settings on record: HepG2 Attagene TRANS reporter, mRNA readout. In a few lines:
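HepG2 cells transiently transfected with NURR1-Gal4 chimera and GAL4-UAS reporter units; after 24 hr compound exposure, reporter mRNA quantified by RT-PCR and capillary electrophoresis; gain of signal fitted against DMSO.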

Sequence of Nuclear respiratory factor 1 (Homo sapiens) (Q16656 whole entry, looked up): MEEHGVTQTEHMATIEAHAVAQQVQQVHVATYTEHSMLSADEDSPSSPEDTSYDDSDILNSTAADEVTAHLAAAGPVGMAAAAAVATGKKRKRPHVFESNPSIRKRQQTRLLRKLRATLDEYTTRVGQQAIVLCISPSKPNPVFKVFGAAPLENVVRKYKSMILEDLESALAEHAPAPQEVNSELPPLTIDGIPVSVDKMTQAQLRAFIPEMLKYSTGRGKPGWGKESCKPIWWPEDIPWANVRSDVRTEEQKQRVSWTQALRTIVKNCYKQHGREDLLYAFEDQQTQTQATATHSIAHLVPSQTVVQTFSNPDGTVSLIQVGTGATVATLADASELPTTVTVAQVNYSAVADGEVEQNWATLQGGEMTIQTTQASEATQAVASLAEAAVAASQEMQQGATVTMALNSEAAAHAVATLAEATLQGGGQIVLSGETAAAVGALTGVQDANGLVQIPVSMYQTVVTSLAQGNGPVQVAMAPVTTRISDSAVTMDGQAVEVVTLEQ
Sequence of Cellular tumor antigen p53 (Homo sapiens) (P04637 whole entry, looked up): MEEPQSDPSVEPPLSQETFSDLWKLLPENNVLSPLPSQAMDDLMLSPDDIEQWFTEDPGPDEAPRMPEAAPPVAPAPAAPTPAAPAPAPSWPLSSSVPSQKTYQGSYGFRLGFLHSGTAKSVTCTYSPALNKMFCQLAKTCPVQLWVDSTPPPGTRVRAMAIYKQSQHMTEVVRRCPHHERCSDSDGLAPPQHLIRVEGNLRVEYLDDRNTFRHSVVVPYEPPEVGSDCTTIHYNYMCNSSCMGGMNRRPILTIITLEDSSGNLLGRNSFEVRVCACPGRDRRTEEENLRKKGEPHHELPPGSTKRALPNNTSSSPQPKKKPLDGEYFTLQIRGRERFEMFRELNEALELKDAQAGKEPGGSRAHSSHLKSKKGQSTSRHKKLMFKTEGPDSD
Sequence of Hepatocyte nuclear factor 4-alpha (Homo sapiens) (P41235 whole entry, looked up, the tested form may be a part): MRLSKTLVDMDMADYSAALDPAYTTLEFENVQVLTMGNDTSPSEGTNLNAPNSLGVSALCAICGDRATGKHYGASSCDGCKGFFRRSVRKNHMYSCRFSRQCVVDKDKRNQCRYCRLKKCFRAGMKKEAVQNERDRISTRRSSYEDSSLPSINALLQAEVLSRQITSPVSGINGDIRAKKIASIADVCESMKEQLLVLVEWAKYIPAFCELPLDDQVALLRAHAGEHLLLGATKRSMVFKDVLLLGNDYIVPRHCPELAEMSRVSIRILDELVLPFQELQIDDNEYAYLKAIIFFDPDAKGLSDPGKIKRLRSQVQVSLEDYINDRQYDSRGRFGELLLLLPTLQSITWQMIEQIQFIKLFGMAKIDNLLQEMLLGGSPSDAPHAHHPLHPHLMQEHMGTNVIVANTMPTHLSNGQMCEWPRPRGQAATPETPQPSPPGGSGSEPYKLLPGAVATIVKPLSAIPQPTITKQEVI
Sequence of Myc proto-oncogene protein (Homo sapiens) (P01106 whole entry, looked up, the tested form may be a part): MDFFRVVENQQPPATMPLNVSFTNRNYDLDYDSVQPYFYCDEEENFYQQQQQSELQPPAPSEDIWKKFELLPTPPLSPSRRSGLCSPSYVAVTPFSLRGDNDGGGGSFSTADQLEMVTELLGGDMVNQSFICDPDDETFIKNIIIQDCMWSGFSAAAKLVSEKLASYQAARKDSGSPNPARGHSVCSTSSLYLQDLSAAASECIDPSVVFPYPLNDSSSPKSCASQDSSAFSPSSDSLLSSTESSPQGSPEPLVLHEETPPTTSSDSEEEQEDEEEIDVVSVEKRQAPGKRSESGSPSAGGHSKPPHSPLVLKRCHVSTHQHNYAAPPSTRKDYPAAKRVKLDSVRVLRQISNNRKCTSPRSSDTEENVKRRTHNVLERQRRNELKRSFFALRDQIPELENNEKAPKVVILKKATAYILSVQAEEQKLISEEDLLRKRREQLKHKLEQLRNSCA
Sequence of Oxysterols receptor LXR-alpha (Homo sapiens) (Q13133 whole entry, looked up, the tested form may be a part): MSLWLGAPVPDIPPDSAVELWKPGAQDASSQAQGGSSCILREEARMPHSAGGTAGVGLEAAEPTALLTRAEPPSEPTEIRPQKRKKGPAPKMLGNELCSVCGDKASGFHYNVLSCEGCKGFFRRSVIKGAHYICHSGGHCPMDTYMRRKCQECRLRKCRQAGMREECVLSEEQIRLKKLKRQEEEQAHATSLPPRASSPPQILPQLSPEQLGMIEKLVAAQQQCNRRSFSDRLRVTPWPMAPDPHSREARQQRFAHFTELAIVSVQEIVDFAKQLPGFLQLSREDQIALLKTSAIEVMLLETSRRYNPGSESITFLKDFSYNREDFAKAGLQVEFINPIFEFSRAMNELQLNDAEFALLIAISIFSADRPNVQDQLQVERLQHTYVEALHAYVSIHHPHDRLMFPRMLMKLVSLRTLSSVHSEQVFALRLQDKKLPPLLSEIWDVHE
Sequence of Nuclear receptor subfamily 4 group A member 2 (Homo sapiens) (P43354 whole entry, looked up, the tested form may be a part): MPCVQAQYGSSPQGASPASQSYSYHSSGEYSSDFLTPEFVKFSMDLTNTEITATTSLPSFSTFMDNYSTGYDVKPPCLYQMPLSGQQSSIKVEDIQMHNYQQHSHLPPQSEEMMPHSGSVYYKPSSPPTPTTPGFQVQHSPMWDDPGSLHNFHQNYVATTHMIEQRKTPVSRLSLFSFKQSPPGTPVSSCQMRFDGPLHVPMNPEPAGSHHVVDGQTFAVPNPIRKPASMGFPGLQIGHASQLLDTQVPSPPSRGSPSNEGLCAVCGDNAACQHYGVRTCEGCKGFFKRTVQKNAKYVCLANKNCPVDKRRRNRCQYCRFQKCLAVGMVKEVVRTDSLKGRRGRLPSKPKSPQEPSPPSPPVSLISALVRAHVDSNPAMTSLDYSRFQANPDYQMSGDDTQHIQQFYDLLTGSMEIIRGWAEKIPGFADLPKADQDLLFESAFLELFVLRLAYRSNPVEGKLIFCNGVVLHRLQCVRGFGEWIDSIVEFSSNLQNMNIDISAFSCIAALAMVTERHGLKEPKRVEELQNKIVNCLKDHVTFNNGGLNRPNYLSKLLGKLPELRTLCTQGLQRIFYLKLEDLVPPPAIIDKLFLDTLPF
Sequence of Oxysterols receptor LXR-beta (Homo sapiens) (P55055 whole entry, looked up, the tested form may be a part): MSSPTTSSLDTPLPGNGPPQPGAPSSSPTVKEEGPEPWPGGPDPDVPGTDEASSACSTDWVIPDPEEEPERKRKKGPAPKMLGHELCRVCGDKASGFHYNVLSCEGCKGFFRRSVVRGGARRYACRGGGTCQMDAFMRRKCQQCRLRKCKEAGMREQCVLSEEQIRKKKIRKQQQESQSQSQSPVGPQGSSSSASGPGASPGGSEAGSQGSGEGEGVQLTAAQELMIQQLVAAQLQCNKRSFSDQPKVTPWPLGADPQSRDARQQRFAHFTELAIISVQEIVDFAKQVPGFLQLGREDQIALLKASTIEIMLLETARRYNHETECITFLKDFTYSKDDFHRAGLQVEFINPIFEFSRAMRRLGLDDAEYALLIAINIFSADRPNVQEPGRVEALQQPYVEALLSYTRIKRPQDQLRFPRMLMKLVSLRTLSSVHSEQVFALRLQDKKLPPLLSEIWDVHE

For the compound `CC(C)(C)C(=O)C(Oc1ccc(Cl)cc1)n1cncn1` (stereo unspecified), the outcome in experiment [1], in [2], in [3], in experiment [4], in experiment [5] and in experiment [6] was inactive. Moreover, the outcome in experiment [7], in experiment [8], in experiment [9], in [10], in experiment [13] and in [14] was inactive. Besides, in experiment [15], the outcome was inactive. For the same compound, the AC50 is 20.3 µM (active) in experiment [11] and 19.4 µM (active) in experiment [12].

On to `CSC(=O)c1c(C(F)F)nc(C(F)(F)F)c(C(=O)SC)c1CC(C)C`, for which the outcome in experiment [16], in experiment [1], in [4], in experiment [17], in experiment [5] and in [6] was inactive. The compound was called inactive in [7], in experiment [8], in experiment [11], in [12], in experiment [13] and in [14]. Besides, the AC50 in experiment [18] is 13.5 µM (active); in experiment [15], 32.6 µM (active).

In the case of `CC1(C)C(C=C(Cl)Cl)C1C(=O)OC(C#N)c1cccc(Oc2ccccc2)c1` (stereo unspecified), the compound was classed as inactive in experiment [16], in experiment [1], in experiment [4], in experiment [17], in [5] and in experiment [18]. Also, the compound was called inactive in experiment [6], in experiment [7], in experiment [8], in experiment [9], in experiment [10] and in experiment [12]. Besides, the compound was called inactive in [13] and in experiment [14]. For the same compound, the results for the half-maximal activity concentration (AC50) in experiment [11] and in experiment [15] were 0.723 µM (active) and 13.9 µM (active), respectively.

Consider `Cc1cc(C)nc(Nc2ccccc2)n1`, for which the outcome in [1], in experiment [2], in [3], in [4], in experiment [17] and in [5] was inactive. The outcome in experiment [6], in experiment [7], in experiment [8], in [9], in [10] and in experiment [13] was inactive. The outcome in experiment [14] and in [15] was inactive. Besides, the figures for the half-maximal activity concentration (AC50) in experiment [11] and in [12] were 21.6 µM (active) and 12 µM (active), respectively.
